Rows were chosen to be rich in hits. Some 3.8% of all compounds tested hit in one or more screens of this group.
Nrf2 activator – qHTS of Nrf2 Activators. AID 624171, 2012. AREc32 ARE-luciferase reporter (MCF7-derived line), luminescence, 24 h. Potency, µM (series often up to 46.1 µM), inactives show at the top dose activation, actives largely listed as activators. actives 0.31% (n = 410,000); also: potency is read from the fitted curve at half-maximal effect; % of control where 0% means no effect; nearly all actives have a fitted effect of over 65% in size
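Nrf2 activation is followed as ARE-luciferase induction in the AREc32 line after one day of compound treatment; luminescence is read with Steady-Glo.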
ELG1 DNA repair – qHTS screen for small molecules that inhibit ELG1-dependent DNA repair in human embryonic kidney (HEK293T) cells expressing luciferase-tagged ELG1 | Potency, µM (top dose mostly 46.1 µM), for inactives: at the highest dose activity change, negative = inhibition, usual class: inhibitors | actives 2.3% (n = 330,000) | AID 504467, 2011 | HEK293T ELG1-luciferase reporter, luminescence, 16 h; DNA damage induced by 5-fluorouridine; also: potency is read from the fitted curve at half-maximal effect; % is scaled to controls: 0 for no effect and ±100 for the full control effect; nearly all actives have a fitted effect of over 55% in size
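Luminescence from the luciferase reporter, measured 30 min after ONE-Glo reagent at room temperature, was the read-out. Beforehand, 2,000 cells per well were exposed for 16 hr at 37 °C to 5-fluorouridine together with compound or vehicle.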
Nrf2 block – Nrf2 qHTS screen for inhibitors. A549 ARE-Fluc reporter, luciferase luminescence, 18-24 h. Potency, µM (highest dose often 46 µM), inactives show at the highest dose activity change, negative = inhibition, most hits filed as inhibitors. actives 2.1% (n = 360,000). AID 504444, 2011; also: potency is read from the fitted curve at half-maximal effect; % is scaled to controls: 0 for no effect and ±100 for the full control effect; nearly all actives have a fitted effect of over 60% in size
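A549 ARE_Fluc cells, 5000/well, 5% FBS OPTI-MEM; compounds in dose-response, 18-24 h at 37 °C/5% CO2; CellTiter-Fluor viability read (Ex 405/Em 525), then BugLite luciferase luminescence = Nrf2 activity.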
IDH1 R132H inh – qHTS for Inhibitors of mutant isocitrate dehydrogenase 1 (IDH1): qHTS. actives 0.093% (n = 390,000). Potency, µM (doses to about 76.6 µM), inactives show at the highest dose activity change, negative = inhibition, actives largely listed as inhibitors. AID 602179, 2012. IDH1-R132H enzyme, NADPH consumption, diaphorase/resazurin fluorescence. Isocitrate dehydrogenase [NADP] cytoplasmic (Homo sapiens), O75874; also: potency is read from the fitted curve at half-maximal effect; % is scaled to controls: 0 for no effect and ±100 for the full control effect; nearly all actives have a fitted effect of over 65% in size
Target sequence (O75874 whole entry R132H, stated change not applied): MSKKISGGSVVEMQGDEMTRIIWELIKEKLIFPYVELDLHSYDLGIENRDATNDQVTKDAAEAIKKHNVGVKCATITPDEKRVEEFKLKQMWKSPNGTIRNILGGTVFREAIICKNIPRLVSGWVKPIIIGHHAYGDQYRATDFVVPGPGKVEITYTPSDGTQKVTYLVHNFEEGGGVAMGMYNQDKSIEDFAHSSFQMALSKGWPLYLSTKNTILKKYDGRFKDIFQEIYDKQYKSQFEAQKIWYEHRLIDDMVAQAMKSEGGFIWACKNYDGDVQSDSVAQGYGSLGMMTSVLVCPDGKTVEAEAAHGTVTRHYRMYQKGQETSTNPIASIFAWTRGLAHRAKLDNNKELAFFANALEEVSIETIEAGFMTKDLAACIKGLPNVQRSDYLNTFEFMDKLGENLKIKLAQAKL
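IDH1-R132H (0.5 ug/mL) preincubated 30 min with compound, then NADPH (0.016 mM) and alpha-KG (2 mM) added; 80 min at RT, pH 7.5. Remaining NADPH coupled via diaphorase/resazurin to fluorescence (540/590 nm); concentration-response curves normalized to no-enzyme control.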
A549 viability – Nrf2 qHTS screen for inhibitors: counterscreen for cytotoxicity; actives 0.16% (n = 390,000); A549 ARE-Fluc cells, CellTiter-Fluor viability, 18-24 h; Potency, µM (doses to about 46 µM), for the others: at the highest dose activity change, negative = cytotoxicity, actives largely listed as inhibitors; also: potency is read from the fitted curve at half-maximal effect; % is scaled to controls: 0 for no effect and ±100 for the full control effect
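Cytotoxicity counterscreen: CellTiter-Fluor fluorescence was measured in A549 ARE_Fluc cells after 18-24 h of compound exposure in a concentration series. The subsequent BugLite luminescent read reports ARE-luciferase activity.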
IDH1 autofl – qHTS for Inhibitors of mutant isocitrate dehydrogenase 1 (IDH1): Cherrypicks Autofluorescence Interference; AID 623980, 2012; inhibition of signal, % at 51.2 µM; Resorufin detection reagent fluorescence interference, cell-free; shares compounds with IDH1 R132H inh; 750 tested, under 10 active;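 also: 0% = wells with normal resorufin and full inhibition = wells lacking resorufin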
WT IDH1 inh – qHTS for Inhibitors of mutant isocitrate dehydrogenase 1 (IDH1): Cherrypicks in WT IDH1 | shares compounds with IDH1 R132H inh | WT IDH1 enzyme, NADPH diaphorase/resazurin fluorescence | Potency, µM (top dose mostly 115 µM), for inactives: at the top dose activity change, negative = inhibition, actives largely listed as inhibitors | actives 9% (n = 750);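 also: potency is read from the fitted curve at half-maximal effect; 0% = full WT IDH1 enzyme control and full inhibition = no enzyme wells; nearly all actives have a fitted effect of over 55% in size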
Target sequence (O75874 whole entry, looked up): as the sequence (O75874 whole entry R132H, stated change not applied) above, with H132R counted along it
IDH1 R132H conf – qHTS for Inhibitors of mutant isocitrate dehydrogenase 1 (IDH1): Confirmation of Cherrypicks. shares compounds with IDH1 R132H inh. IDH1 R132H enzyme, NADPH diaphorase/resazurin fluorescence. Potency, µM (titrated, usually from 76.6 µM), for inactives: top-dose activity change, negative = inhibition, actives largely listed as inhibitors. actives 83% (n = 750); also: potency is read from the fitted curve at half-maximal effect; nearly all actives have a fitted effect of over 50% in size
* marks the source's active call; other numbers are inactive results; ? = inconclusive; / = not tested or not shown; [ ] = another dose, or the depositor's remark. Calls follow the shape of the dose curve; as a rule, active = well fitted curve in the direction sought with a large enough effect; inconclusive = small, poorly fitted or top-dose-only effect, or another doubt; inactive = no such curve, though single readings can be large; an effect the other way counts as inactive or inconclusive.

SMILES	Nrf2 activator	ELG1 DNA repair	Nrf2 block	IDH1 R132H inh	A549 viability	IDH1 autofl	WT IDH1 inh	IDH1 R132H conf
CCN(CC)S(=O)(=O)c1ccc(C(=O)N2CC(=O)Nc3ccc(F)cc3C2c2ccccc2)cc1 (stereo not drawn)	1%	/	-1%[9.27 µM]	2%	0%	/	/	/
Cc1ccc(C2c3c(-c4ccccc4O)n[nH]c3C(=O)N2Cc2ccncc2)cc1 (stereo not drawn)	0%	-17%	-15%	?	-12%	2	4%	35µM*
COc1cccc(NC(=O)C(=O)NCC(c2cccnc2)N2CCN(c3ccccc3)CC2)c1 (stereo not drawn)	5%	/	?	0%	3%	/	/	/
Cc1ccc(C(=O)NC(=O)CSc2ncccc2C(=O)O)cc1	0%	-14%	-2%	3%	9%	/	/	/
COc1cccc(C2c3c(-c4cc(Cl)c(C)cc4O)n[nH]c3C(=O)N2Cc2cccnc2)c1 (stereo not drawn)	2%	?	?	?	-11%	-1	1%	16µM*
COc1cc(NS(=O)(=O)c2ccc(NC(=S)NC(=O)/C=C/c3ccc(F)cc3)cc2)ncn1	-1%	-5%	-3%	6.6µM*	-1%	-8	11µM*	1.4µM*
Cc1cc(C(C)(C)C)oc1C(=O)NCCCNC(=O)c1oc(C(C)(C)C)cc1C	0%	9%	-10%	?	-6%	-3	?	11µM*
CN1CC(c2ccccn2)C2(SC(=S)N(Cc3ccccc3)C2=O)C12C(=O)Nc1ccccc12 (stereo not drawn)	2%	-1%	23µM*	?	0%	-2	-2%	20µM*
CN1CCN(S(=O)(=O)c2cccs2)CC1	0%	-4%	-5%	31%	0%	/	/	/
CCOC(=O)c1cc(-c2ccncc2)nc2c1c(C)nn2-c1ccccn1	0%	23µM*	-23%	?	-6%	-2	?	22µM*
Cc1ccc(C(C(=O)NC2CCCCC2)N(Cc2ccccc2)C(=O)Cc2c[nH]c3ccccc23)o1 (stereo not drawn)	0%	?	?	?	?	-6	9%	?
O=C(NC1CCCCC1)C(c1ccco1)N(Cc1cccs1)C(=O)Cn1nnc2ccccc21 (stereo not drawn)	0%	?	10%	?	-13%	-3	-2%	11µM*
COc1ccc(NC(=O)c2ccc(COCC(F)(F)C(F)F)cc2)cc1OC	0%	6%	-22%	7%	-5%	/	/	/
CCC(C)(C)NC(=O)C(c1ccccc1)N(Cc1cccs1)C(=O)Cn1nnc2ccccc21 (stereo not drawn)	1%	/	-16%	?	-4%	5	4%	16µM*
O=[N+]([O-])c1cccc(CN2C(COCc3ccccc3)CCC=CS2(=O)=O)c1 (stereo not drawn)	/	/	-9%	/	-6%	/	/	/
CC(C(=O)NCCN1C(=O)S/C(=C\c2cccnc2)C1=O)N1C(=O)c2ccccc2C1=O (stereo not drawn)	1%	-9%	-12%	-6%	3%	/	/	/
CCOc1cc(Cl)c(S(=O)(=O)n2ccnc2)cc1Cl	0%	/	-25%	-4%	2%	/	/	/
Cc1ccc(C(NC(=O)C(C)C)c2cc([N+](=O)[O-])c3cccnc3c2O)cc1 (stereo not drawn)	0%	?	18µM*	?	?	7	?	28µM*
Cc1c(C(=O)Nc2ccc(F)cc2F)oc2ccc3c(c12)C(=O)CC(C)(C)O3	0%	/	10%	-9%	-7%	/	/	/
COc1ccc(CCNC(=O)c2ccc3c(c2)N(Cc2ccc(F)cc2)C(=O)CS3)cc1OC	0%	/	/	1%	-13%	/	/	/
CC(=O)c1cccc(N(C(=O)c2ccco2)C(C(=O)NC2CCCC2)c2ccccc2F)c1 (stereo not drawn)	0%	13%	-11%	23µM*	-5%	-1	4%	11µM*
O=C(CN1C(=O)COc2ccc(S(=O)(=O)N3CCCCCC3)cc21)Nc1cccc(Cl)c1	0%	/	?	?	18µM*	-1	5%	?
COc1ccc(C)cc1N(C)C(=O)c1sc2nc3n(c(=O)c2c1C)CCCCC3	0%	/	-17%	-6%	21%	/	/	/
COc1cccc(CNC(=O)COC(=O)c2ccc(S(C)(=O)=O)c([N+](=O)[O-])c2)c1	/	/	17%	/	0%	/	/	/
O=C(Nc1ccc(F)c(Cl)c1)N1CCN2CCCCC2C1 (stereo not drawn)	9%	/	?	-11%	3%	/	/	/
SMILES	Nrf2 activator	ELG1 DNA repair	Nrf2 block	IDH1 R132H inh	A549 viability	IDH1 autofl	WT IDH1 inh	IDH1 R132H conf
CCOc1ccc(NC(=O)CNS(=O)(=O)c2ccc(Br)s2)cc1	-1%	/	-16%	-10%	4%	/	/	/
O=C(Nc1nnc(SCc2ccc(F)cc2)s1)c1ccc2ncsc2c1	-1%	?	1%	52µM*	-1%	-2	-16%	50µM*
O=S(=O)(NCC(Nc1ccc(Cl)cc1)c1ccccc1)c1ccccc1 (stereo not drawn)	0%	-9%	?	?	?	2	-6%	22µM*
Cc1cncn1CCc1nc2c3ccccc3nc(SCC(=O)Nc3ccc(F)cc3)n2n1	-1%	/	/	-9%	0%	/	/	/
Cc1c(C(=O)N2CCN(c3ccccc3)CC2)sc2ncnc(N3CCC(C)CC3)c12	/	7%	/	/	/	/	/	/
CC(C)C(c1nnnn1C1CCCC1)N(C)C1CCCCC1 (stereo not drawn)	-1%	-1%	14%	4%	6%	/	/	/
CN(c1ccc(OCC(=O)NCCc2ccccc2)cc1)S(=O)(=O)c1ccc(Cl)cc1	3%	?	19%	7%	9%	/	/	/
CN1CC=C2C(C#N)=C(N)C(C#N)(C#N)C(c3ccsc3)C2C1 (stereo not drawn)	4%	-6%	-2%	?	-8%	1	-13%	?
COc1ccc(C2Nc3ccccc3C(=O)N2C2CCCC2)cc1COc1ccc(NC(C)=O)cc1 (stereo not drawn)	/	/	-27%	/	-23%	/	/	/

Source: PubChem BioAssay
